A short description of experiment [1]: ATG_ISRE_CIS: Attagene CIS-FACTORIAL HepG2 Assay for human Interferon Regulatory Factor 1 (IRF1) binding to an Interferon-Stimulated Response Element (ISRE) (AID 2282948). As to conditions: HepG2 ISRE cis-reporter (Attagene), mRNA transcription readout; actives raise or lower the signal. Put shortly: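 Uses HepG2 liver cells transfected with cis-regulated reporters and measures mRNA 24 h post-dosing through RT-PCR, primer-extension labelling and capillary electrophoresis, with DMSO as negative control.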

Experiment [2] in a line: ATG_M_32_CIS: Attagene CIS-FACTORIAL HepG2 Assay for M32 Transcription Factor (Internal Marker) (AID 2282949).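 Also: background control marker of the multiplexed CIS panel rather than a real target.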 The settings on record: HepG2 Attagene cis-factorial M32 reporter, mRNA; actives raise or lower the signal. Put shortly:
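Using DMSO as baseline, bidirectional curve fits were applied to reporter mRNA signals. These came from transiently transfected HepG2 cells exposed for 24 h, with RNA analysed by RT-PCR, FAM primer extension, HpaI digestion and CE.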

The nature of experiment [3]: ATG_M_06_CIS: Attagene CIS-FACTORIAL HepG2 Assay for M06 Transcription Factor (Internal Marker) (AID 2282950). The settings on record: HepG2 Attagene CIS-FACTORIAL M06 internal marker reporter; actives raise or lower the signal. Put shortly: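 Steps: transfect HepG2 with multiplexed cis-element reporter constructs; dose chemical 24 h; extract RNA with DNase treatment; reverse-transcribe, PCR-amplify, 6-FAM label, HpaI digest; separate fragments by capillary electrophoresis. Activity fitted both directions versus DMSO.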

Experiment [4] addresses Hypoxia-inducible factor 1-alpha (Homo sapiens) (UniProt Q16665). As to the kind of experiment: ATG_HIF1a_CIS: Attagene CIS-FACTORIAL HepG2 Assay for human Hypoxia Inducible Factor 1 (HIF1A) (AID 2282951). The settings on record: HepG2 Attagene cis-factorial HIF1a reporter transcription; actives raise or lower the signal. The gist of the method:
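HepG2 cells transiently transfected with multiplexed cis-promoter reporter units; reporter mRNA read 24 h after dosing by RT-PCR, 6-FAM primer-extension labelling, HpaI digestion and capillary electrophoresis. Bidirectional fit versus DMSO baseline.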

The target in experiment [5] is Hepatocyte nuclear factor 6 (Homo sapiens) (UniProt Q9UBC0). As to the kind of experiment: ATG_HNF6_CIS: Attagene CIS-FACTORIAL HepG2 Assay for human Hepatocyte Nuclear Factor 6 (HNF6) (AID 2282952). As to conditions: HepG2 Attagene cis-factorial HNF6 reporter transcription; actives raise or lower the signal. Put shortly: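 First, HepG2 cells were transfected with the multiplexed cis reporter library and dosed with chemical for 24 h. Next, RNA was reverse-transcribed, PCR-amplified and fluorescently labelled. Finally, HpaI-digested fragments were read by capillary electrophoresis.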

In experiment [6] the target is Heat shock factor protein 1 (Homo sapiens) (UniProt Q00613). Description: ATG_HSE_CIS: Attagene CIS-FACTORIAL HepG2 Assay for human Heat Shock Transcription Factor 1 (HSE) (AID 2282953). As to conditions: HepG2 HSE cis-reporter, Attagene RNA transcription; actives raise or lower the signal. The gist of the method:
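Cells were transfected with cis-element-driven reporter constructs, dosed for 24 h, then total RNA was reverse-transcribed and reporter cDNA amplified, FAM-labelled and digested with HpaI. Fragments were resolved by capillary electrophoresis; gain or loss was fitted against DMSO.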

Experiment [7] can be described thus: ATG_MRE_CIS: Attagene CIS-FACTORIAL HepG2 Assay for human Metal Responsive Element (MRE) (AID 2282954). The settings on record: HepG2 MRE cis-reporter transcription, Attagene multiplex; actives raise or lower the signal. The gist of the method: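 Readout: capillary electrophoresis of 6-FAM-labelled, HpaI-digested RT-PCR reporter products. System: HepG2 cells carrying transient multiplexed cis reporters, dosed 24 h. Analysis: bidirectional fit, DMSO baseline.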

A short description of experiment [8]: ATG_PBREM_CIS: Attagene CIS-FACTORIAL HepG2 Assay for human Phenobarbital-responsive Enhancer Module (PBREM) (AID 2282955). As to conditions: HepG2 PBREM cis-reporter, Attagene multiplexed transcription; actives raise or lower the signal. The gist of the method:
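HepG2 cells transiently transfected with multiple cis-regulated reporter transcription units; endogenous factor activity at the PBREM element measured as reporter mRNA 24 h after dosing, via RT-PCR and capillary electrophoresis of fluorescent fragments; bidirectional fitting versus DMSO.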

Experiment [9] addresses Paired box protein Pax-6 (Homo sapiens) (UniProt P26367). Description: ATG_Pax6_CIS: Attagene CIS-FACTORIAL HepG2 Assay for human Paired Box 6 (PAX6) (AID 2282956). As to conditions: HepG2 CIS-FACTORIAL PAX6 reporter transcription, RNA readout; actives raise or lower the signal. The gist of the method: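 DMSO-referenced bidirectional fits of reporter mRNA fluorescence; HepG2 with transient cis-promoter MRTUs, 24 h post-dose, RT-PCR plus capillary electrophoresis detection.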

Experiment [10] can be described thus: ATG_GRE_CIS: Attagene CIS-FACTORIAL HepG2 Assay for human Glucocorticoid Response Elements (GRE) (AID 2282947). As to conditions: HepG2 GRE cis-reporter, Attagene multiplex mRNA; actives raise or lower the signal. The gist of the method:
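HepG2, transient cis-reporter transfection, 24 h. Reporter mRNA: RT-PCR then CE, fluorescence. Fit both directions vs DMSO.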

Activity calls are given as the source filed them. The calls were made as follows: active = hit-call score of the fitted dose curve at least 0.9, where 1 is the maximum; inactive = score below 0.9.

As a reminder, the AC50 is the concentration at which the activity in the assay is half-maximal.

Chain of Hypoxia-inducible factor 1-alpha (Homo sapiens) (Q16665 whole entry, looked up): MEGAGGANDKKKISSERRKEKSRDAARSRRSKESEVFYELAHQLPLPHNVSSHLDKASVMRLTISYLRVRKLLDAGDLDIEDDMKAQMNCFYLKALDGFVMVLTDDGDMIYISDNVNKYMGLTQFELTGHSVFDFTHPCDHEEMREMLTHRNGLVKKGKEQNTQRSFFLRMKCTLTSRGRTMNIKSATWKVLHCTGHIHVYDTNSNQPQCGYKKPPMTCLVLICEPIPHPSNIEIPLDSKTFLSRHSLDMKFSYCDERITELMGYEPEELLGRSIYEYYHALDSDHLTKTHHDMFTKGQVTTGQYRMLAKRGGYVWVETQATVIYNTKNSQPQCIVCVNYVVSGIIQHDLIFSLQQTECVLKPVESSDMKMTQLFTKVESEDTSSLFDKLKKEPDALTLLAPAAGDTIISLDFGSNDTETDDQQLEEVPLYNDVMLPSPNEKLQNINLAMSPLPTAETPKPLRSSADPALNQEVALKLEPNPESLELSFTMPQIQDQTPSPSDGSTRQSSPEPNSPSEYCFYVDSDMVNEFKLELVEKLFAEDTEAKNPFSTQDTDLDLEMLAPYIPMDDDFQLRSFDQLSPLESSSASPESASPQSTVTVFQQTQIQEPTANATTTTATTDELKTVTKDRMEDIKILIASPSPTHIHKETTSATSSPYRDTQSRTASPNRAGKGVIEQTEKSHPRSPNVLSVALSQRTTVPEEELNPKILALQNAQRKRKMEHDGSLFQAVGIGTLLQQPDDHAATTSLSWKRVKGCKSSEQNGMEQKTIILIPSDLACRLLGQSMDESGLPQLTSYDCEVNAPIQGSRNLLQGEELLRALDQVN
Chain of Paired box protein Pax-6 (Homo sapiens) (P26367 whole entry, looked up): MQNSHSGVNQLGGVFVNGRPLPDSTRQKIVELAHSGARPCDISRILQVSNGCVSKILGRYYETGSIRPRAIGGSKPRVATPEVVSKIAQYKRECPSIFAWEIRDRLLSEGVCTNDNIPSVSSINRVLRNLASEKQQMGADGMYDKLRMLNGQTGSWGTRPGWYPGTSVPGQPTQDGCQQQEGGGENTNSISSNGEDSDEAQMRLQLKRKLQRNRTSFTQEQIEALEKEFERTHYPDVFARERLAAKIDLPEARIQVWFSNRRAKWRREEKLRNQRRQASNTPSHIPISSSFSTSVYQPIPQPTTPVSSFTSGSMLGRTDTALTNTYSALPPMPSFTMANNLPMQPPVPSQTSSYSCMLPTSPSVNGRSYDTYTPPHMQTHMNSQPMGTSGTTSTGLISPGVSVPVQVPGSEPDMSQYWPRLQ
Chain of Heat shock factor protein 1 (Homo sapiens) (Q00613 whole entry, looked up, the tested form may be a part): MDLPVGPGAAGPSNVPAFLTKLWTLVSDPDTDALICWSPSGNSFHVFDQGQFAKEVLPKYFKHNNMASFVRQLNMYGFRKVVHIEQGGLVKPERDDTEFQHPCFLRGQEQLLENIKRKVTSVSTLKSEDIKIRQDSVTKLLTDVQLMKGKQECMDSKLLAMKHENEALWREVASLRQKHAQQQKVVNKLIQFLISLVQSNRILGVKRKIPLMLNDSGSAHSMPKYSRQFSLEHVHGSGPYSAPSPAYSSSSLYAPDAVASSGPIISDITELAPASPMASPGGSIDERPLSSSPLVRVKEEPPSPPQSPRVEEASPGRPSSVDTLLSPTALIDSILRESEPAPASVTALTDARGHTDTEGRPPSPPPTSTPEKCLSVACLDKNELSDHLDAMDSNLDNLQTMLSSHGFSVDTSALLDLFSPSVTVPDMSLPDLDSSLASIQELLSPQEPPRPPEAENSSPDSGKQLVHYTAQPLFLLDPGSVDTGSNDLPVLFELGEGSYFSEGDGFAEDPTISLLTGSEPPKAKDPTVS
Chain of Hepatocyte nuclear factor 6 (Homo sapiens) (Q9UBC0 whole entry, looked up, the tested form may be a part): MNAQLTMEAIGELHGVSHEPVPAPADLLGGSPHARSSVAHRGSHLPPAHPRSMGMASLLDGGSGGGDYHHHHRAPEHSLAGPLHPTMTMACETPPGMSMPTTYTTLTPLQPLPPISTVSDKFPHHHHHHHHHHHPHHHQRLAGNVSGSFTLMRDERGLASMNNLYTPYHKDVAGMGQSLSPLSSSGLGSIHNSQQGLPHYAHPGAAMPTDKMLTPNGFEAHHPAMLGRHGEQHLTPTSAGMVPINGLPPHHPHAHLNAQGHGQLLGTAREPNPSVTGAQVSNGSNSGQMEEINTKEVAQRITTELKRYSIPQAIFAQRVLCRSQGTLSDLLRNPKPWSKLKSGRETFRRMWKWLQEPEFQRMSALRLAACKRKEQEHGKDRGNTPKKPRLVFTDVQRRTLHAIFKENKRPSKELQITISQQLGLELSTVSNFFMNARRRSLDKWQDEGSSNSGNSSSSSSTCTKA

Turning to `O=C1OC(=O)c2c(Cl)c(Cl)c(Cl)c(Cl)c21`, the outcome in experiment [1], in experiment [2], in experiment [3], in [4], in experiment [5] and in experiment [6] was inactive. The result in experiment [7], in experiment [8] and in experiment [9] was inactive.
On to `CCCCCC(=O)CC`, for which the outcome in experiment [1], in [2], in [3], in experiment [4], in [5] and in [6] was inactive. The compound was called inactive in [7], in experiment [8] and in experiment [9].
In the case of `CN(C)c1ccncc1`, the call in experiment [1], in experiment [2], in experiment [3], in experiment [4], in [5] and in experiment [6] was inactive. Moreover, the compound was called inactive in [7], in experiment [8] and in [9].
On to `CCCCN(CCCC)C(=O)N(CCCC)CCCC`, for which the outcome in experiment [1], in experiment [2] and in experiment [3] was inactive. The AC50 was 54.8 µM (active) in experiment [4]; 53.7 µM (active) in experiment [5]; 52.2 µM (active) in [6]; 8.86 µM (active) in [7]; 58.9 µM (active) in experiment [8]; 37.2 µM (active) in experiment [9].
With `C=Cc1ccc(C(C)(C)C)cc1`, the compound was called inactive in [1], in experiment [2], in experiment [3], in experiment [4], in experiment [5] and in [6]. Further, the compound was classed as inactive in experiment [7], in experiment [8] and in [9].
Consider `CCCCSCCCC`, for which the outcome in experiment [1], in [2], in experiment [3], in [4], in experiment [5] and in experiment [6] was inactive. Besides, the compound was called inactive in experiment [7], in experiment [8] and in [9].
Turning to `Nc1ccc(N)c2c1C(=O)c1ccccc1C2=O`, the result in [1], in experiment [2], in [3], in [4], in experiment [5] and in experiment [6] was inactive. The outcome in experiment [7], in experiment [8] and in experiment [9] was inactive.
Turning to `COC(CC(C)CCCC(C)(C)O)OC` (stereo not given), the call in experiment [10], in [3], in experiment [4], in experiment [5], in experiment [7] and in experiment [8] was inactive. The outcome in experiment [9] was inactive.
As to `Cc1ccc(S(=O)(=O)Oc2ccc(N=Nc3ccc(-c4ccc(N=Nc5c(O)ccc6cc(S(=O)(=O)O)cc(S(=O)(=O)O)c56)c(C)c4)cc3C)cc2)cc1`, the outcome in experiment [1], in [2], in [3], in experiment [4], in [5] and in [6] was inactive. Further, the compound was called inactive in [7], in experiment [8] and in [9].
In the case of `c1ccc(CCc2ccccc2)cc1`, the compound was classed as inactive in experiment [1], in experiment [2], in experiment [3], in experiment [4], in experiment [5] and in experiment [6]. For the same compound, the outcome in [7], in [8] and in experiment [9] was inactive.
`CCCCCCOC(=O)CCC`: the result in experiment [1], in [2], in experiment [3], in experiment [4], in experiment [5] and in [6] was inactive. The compound was called inactive in experiment [7], in experiment [8] and in experiment [9].
`O=C1NC2NC(=O)NC2N1` (stereo not given): the outcome in [1], in experiment [2], in [3], in experiment [4], in experiment [5] and in [6] was inactive. For the same compound, the call in experiment [7] and in [9] was inactive.
On to `O=C1CCCC=CCCCCCCCCCC1`, for which the AC50 is 41.2 µM (active) in experiment [1] and 63 µM (active) in experiment [6]. In addition, the call in experiment [2], in experiment [3], in [4], in experiment [5], in experiment [7] and in experiment [8] was inactive. Moreover, the result in experiment [9] was inactive.
Take `CCCC(=O)C(CC)Sc1ccoc1C` (stereo not given): the outcome in experiment [1], in [2], in experiment [3], in experiment [4], in [5] and in experiment [6] was inactive. The outcome in experiment [7], in [8] and in experiment [9] was inactive.
Consider `O=C1c2ccccc2C(=O)c2c(O)ccc(O)c21`, for which the call in experiment [1], in experiment [2], in [3], in experiment [4], in experiment [5] and in [6] was inactive. Moreover, the compound was called inactive in [7], in experiment [8] and in experiment [9].
Consider `O=C1OC2(c3ccccc31)c1ccc(O)c(Br)c1Oc1c2ccc(O)c1Br`, for which the compound was classed as inactive in experiment [1], in experiment [2], in experiment [3], in experiment [4], in experiment [5] and in [6]. The result in experiment [7] and in experiment [9] was inactive. Also, in experiment [8], the AC50 was 35.3 µM (active).
For the compound `Cc1ccc(S(N)(=O)=O)cc1`, the result in [1], in experiment [2], in [3], in experiment [4], in [5] and in [6] was inactive. The call in experiment [7] and in experiment [9] was inactive.
Consider `OCCOCCN1CCN(C2=Nc3ccccc3Sc3ccccc32)CC1`, for which the AC50 is 152 µM (active) in [1] and 71.7 µM (active) in experiment [7]. In addition, the outcome in experiment [2], in experiment [3], in [4], in experiment [5] and in experiment [9] was inactive.
`OC[C@H]1O[C@@H](Oc2ccc(O)cc2)[C@H](O)[C@@H](O)[C@@H]1O`: the call in experiment [1], in [2], in experiment [3], in [4], in experiment [5] and in [6] was inactive. Also, the result in experiment [7] and in experiment [9] was inactive.
In the case of `CCCCCCCCCC(=O)OC`, the compound was called inactive in [1], in experiment [2], in [3], in experiment [5], in experiment [6] and in experiment [7]. Also, the outcome in experiment [8] and in [9] was inactive.
As to `CCC1(C)NC(=O)NC1=O` (stereo not given), the call in experiment [1], in [2], in experiment [3], in experiment [4], in [5] and in experiment [7] was inactive. Also, the compound was classed as inactive in [9].
Consider `CN(C)CCOC(C)(c1ccccc1)c1ccccn1` (stereo not given), for which the result in [1], in [2], in experiment [3], in [5], in [7] and in experiment [8] was inactive. Moreover, the compound was classed as inactive in experiment [9].
For `COC(=O)c1cccnc1`, the result in experiment [1], in experiment [2], in [3], in experiment [5], in experiment [6] and in [7] was inactive. Also, the outcome in [8] and in [9] was inactive.
Turning to `CC(=O)OCCCc1ccccc1`, the outcome in [1], in [2], in [3], in experiment [4], in [5] and in experiment [6] was inactive. In addition, the outcome in experiment [7] and in [9] was inactive.
For the compound `CN(c1nccc(=O)[nH]1)C1CCN(c2nc3ccccc3n2Cc2ccc(F)cc2)CC1`, the compound was classed as inactive in experiment [1], in experiment [2], in experiment [3], in experiment [5], in [6] and in experiment [8]. The outcome in experiment [9] was inactive. The AC50 in experiment [7] is 26.7 µM (active).
In the case of `CCCCOC(=O)CCCCCCCC(=O)OCCCC`, the result in experiment [1], in [2], in experiment [3], in experiment [4], in [5] and in experiment [7] was inactive. In addition, the outcome in [8] and in experiment [9] was inactive.
For `C[C@H]1C[C@@H](O)CC(C)(C)C1`, the outcome in experiment [1], in experiment [2], in [3], in [5], in experiment [7] and in [8] was inactive. Also, the compound was classed as inactive in experiment [9].
Regarding `CC1(C)O[C@@H]2C[C@H]3[C@@H]4CCC5=CC(=O)C=C[C@]5(C)[C@@]4(F)[C@@H](O)C[C@]3(C)[C@]2(C(=O)CO)O1`, the result in experiment [1], in experiment [2], in [3], in experiment [4], in experiment [5] and in [7] was inactive. For the same compound, the compound was classed as inactive in experiment [9].
In the case of `COc1ccccc1[N+](=O)[O-]`, the compound was called inactive in experiment [1], in experiment [2], in experiment [3], in [5], in [6] and in [7]. Moreover, the result in experiment [8] and in experiment [9] was inactive.

The record behind these values is PubChem BioAssay (EPA / NIEHS).
